Source: PubChem BioAssay AID2551 (National Center for Advancing Translational Sciences (NCATS), 2010)
Among all 310,000 compounds or so, about 17,000 (5.5%) were called active. Not shown: some 11% with an inconclusive outcome. The entries come from a sample that favours actives as a whole. Unmarked numbers belong to inactive results. Calls follow the shape of the dose curve; as a rule, active = well fitted inhibition curve with a large enough effect; inconclusive = small, poorly fitted or top-dose-only effect, or effect the other way; inactive = no such curve, though single readings can be large or run the other way.

target: Nuclear receptor ROR-gamma (Mus musculus) (UniProt P51450); assay: qHTS for inhibitors of ROR gamma transcriptional activity; details: Drosophila S2 Gal4-RORgamma UAS-luciferase reporter, 20 h; series mostly up to 53.6 µM; activity change, negative = inhibition: at the top concentration; also: nearly all actives have a fitted effect of over 60% in size
Summary of the method: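 Stably transfected Drosophila Schneider cells are the test system, with ROR gamma fused to Gal4 and luciferase under UAS control; luminescence is read after 20 hr of 700 uM copper sulfate induction at ambient temperature.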
% is scaled to controls: 0 for no effect and ±100 for the full control effect; potency is read from the fitted curve at half-maximal effect.

Chain of Nuclear receptor ROR-gamma (Mus musculus) (P51450 whole entry, looked up, the tested form may be a part): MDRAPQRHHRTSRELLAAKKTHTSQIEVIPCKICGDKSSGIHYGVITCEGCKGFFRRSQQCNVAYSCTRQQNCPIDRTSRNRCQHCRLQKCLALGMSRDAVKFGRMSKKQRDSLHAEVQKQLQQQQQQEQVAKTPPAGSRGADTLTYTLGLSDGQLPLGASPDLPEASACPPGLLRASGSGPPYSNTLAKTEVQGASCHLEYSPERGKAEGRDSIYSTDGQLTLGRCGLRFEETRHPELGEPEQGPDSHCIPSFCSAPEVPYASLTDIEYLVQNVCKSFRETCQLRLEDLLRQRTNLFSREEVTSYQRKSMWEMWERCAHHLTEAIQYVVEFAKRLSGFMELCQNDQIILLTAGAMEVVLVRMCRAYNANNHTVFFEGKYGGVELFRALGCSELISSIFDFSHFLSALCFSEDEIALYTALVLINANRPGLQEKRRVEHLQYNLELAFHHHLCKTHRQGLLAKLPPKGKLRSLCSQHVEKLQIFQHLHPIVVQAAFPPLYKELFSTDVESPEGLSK

**Q.** `CCOC(=O)C1(Cc2ccccc2C)CCCN(C(=O)CCc2c(C)noc2C)C1` (configuration not stated) was tested. Which “activity change, negative = inhibition” value did it give?
**A.** The value was -5.53%.

**Q.** Which Potency does the source give for `CCCCC(O)(CCCC)C(=O)NN(C(=O)CCl)c1ccccc1` here?
**A.** Its Potency is 12.6 µM (active).

**Q.** How did the “activity change, negative = inhibition” value turn out when `Cc1cccc(C(=O)OCC(=O)Nc2ccc(F)cc2)c1` was run?
**A.** The value was -5.24%.

**Q.** Which Potency does the source give for `CN(C(=O)c1ccccn1)c1nnc(-c2ccccn2)s1` here?
**A.** Its Potency is 10 µM (active).

**Q.** Which “activity change, negative = inhibition” value does the source give for `O=C(NCCN1CCOC1=O)C1CCC(=O)N(CCc2ccc(Cl)cc2)C1` (configuration not stated) here?
**A.** The value was 3.94%.

**Q.** With `CCC(=O)Nc1ccc(C(=O)Nc2cc(C)on2)cc1` as the compound, how does the “activity change, negative = inhibition” value read?
**A.** The value was -13.3%.

**Q.** How did the “activity change, negative = inhibition” value turn out when `O=C(N/N=C/c1ccccn1)c1cccnc1` was run?
**A.** Its value is -45.9%.

**Q.** How did the “activity change, negative = inhibition” value turn out when `O=C1CCN(C(=S)NCCc2ccccc2)CC1` was run?
**A.** Its value is 6.62%.

**Q.** Which “activity change, negative = inhibition” value does the source give for `O=C(CNC(=O)[C@@H]1Cc2ccccc2CN1)NC1CCCCC1` here?
**A.** Its value is -15.9%.

**Q.** How did the “activity change, negative = inhibition” value turn out when `CCN(C(=O)CN1C(=O)/C(=C/c2ccc(F)cc2)SC1=S)C1CCS(=O)(=O)C1` (configuration not stated) was run?
**A.** The value was -12.7%.

**Q.** For `COC(=O)NNC1=CC(=O)CC(C)(C)C1`, which “activity change, negative = inhibition” value is on record?
**A.** Its value is -9.78%.

**Q.** For `Cc1nnnn1/C(=C\c1ccccc1)C(=O)OCC(=O)N1CC2(C)CC1CC(C)(C)C2` (configuration not stated), which Potency is on record?
**A.** Its Potency is 5.01 µM (active).

**Q.** How did the Potency turn out when `COc1cc(SC)ccc1C(=O)Nc1cc(C)ccn1` was run?
**A.** The Potency was 6.31 µM (active).

**Q.** How did the “activity change, negative = inhibition” value turn out when `CN=C1S/C(=C\c2c(OC)cc(OC)cc2OC)C(=O)N1C` was run?
**A.** Its value is -16.9%.

**Q.** How did the “activity change, negative = inhibition” value turn out when `COCCn1c(-c2ccc(OC)c(OC)c2)nc2ccccc21` was run?
**A.** The value was -28.3%.

**Q.** How did the “activity change, negative = inhibition” value turn out when `CC(NC(=O)Cn1cc(C(F)(F)F)cc(Cl)c1=O)c1ccccc1` (configuration not stated) was run?
**A.** Its value is -10.7%.

**Q.** With `CCOCc1nnc(NC(=O)CCS(=O)(=O)Cc2ccccc2)s1` as the compound, how does the “activity change, negative = inhibition” value read?
**A.** Its value is 10.4%.

**Q.** For `Cc1nn2c3ccccc3nc2n(C)c1=O`, which “activity change, negative = inhibition” value is on record?
**A.** Its value is -32%.

**Q.** With `CCn1c(SCC(=O)NNC(=O)c2ccc(OC)cc2)nnc1C(C)C` as the compound, how does the “activity change, negative = inhibition” value read?
**A.** The value was -32.5%.

**Q.** With `CCCCc1ccc(NC(=O)NCc2cccnc2)cc1` as the compound, how does the “activity change, negative = inhibition” value read?
**A.** Its value is 26.2%.

**Q.** With `Oc1c(Br)cc(/C=N/NC(=S)NCC2CCCO2)cc1Br` (configuration not stated) as the compound, how does the Potency read?
**A.** Its Potency is 0.1 µM (active).

**Q.** Which “activity change, negative = inhibition” value does the source give for `CCOc1ccccc1NS(=O)(=O)c1cc2c3c(c1)C(C)C(=O)N3CCC2` (configuration not stated) here?
**A.** The value was 8.24%.

**Q.** With `COc1ccc(-c2cn(-c3ccc(C)cc3)c(=O)n2CC(=O)Nc2ccc(OC)c(OC)c2)cc1` as the compound, how does the “activity change, negative = inhibition” value read?
**A.** The value was 51%.

**Q.** Which Potency does the source give for `CCc1c(C)nc(SCC(=O)NC2CCCC2)[nH]c1=O` here?
**A.** Its Potency is “inactive”.

**Q.** For `CCC1Sc2ccc(S(=O)(=O)CCC(=O)NCc3cccs3)cc2NC1=O` (configuration not stated), which “activity change, negative = inhibition” value is on record?
**A.** Its value is 20.9%.

**Q.** For `COc1ccc(C(=O)Nc2cccnc2)cc1C(=O)Nc1cccnc1`, which “activity change, negative = inhibition” value is on record?
**A.** The value was 18.5%.

**Q.** How did the “activity change, negative = inhibition” value turn out when `c1ccc2c(c1)CCc1snnc1-2` was run?
**A.** Its value is -4.13%.

**Q.** How did the “activity change, negative = inhibition” value turn out when `O=C(Nc1c2c(nn1-c1ccccc1)CS(=O)(=O)C2)C1CCCC1` was run?
**A.** The value was -9.49%.

**Q.** How did the “activity change, negative = inhibition” value turn out when `Cc1ccc(C)c(C(C)NC(=O)C2CCCO2)c1` (configuration not stated) was run?
**A.** Its value is -25%.

**Q.** For `COc1cc(C(=O)N/C(=C\c2cn(C)c3ccccc23)C(=O)N2CCOCC2)cc(OC)c1OC`, which “activity change, negative = inhibition” value is on record?
**A.** Its value is -8.8%.

**Q.** `COc1cc(NC(=O)c2ccccc2)c(OC)cc1NC(=O)Cc1ccccc1` was tested. Which “activity change, negative = inhibition” value did it give?
**A.** Its value is 12.2%.

**Q.** How did the Potency turn out when `C[C@H]1[C@H]2c3nc4ccccc4n3C[C@H]1ON2C1CCCCC1` was run?
**A.** The Potency was 11.2 µM (active).

**Q.** Which activity change, negative = inhibition does the source give for `CCC(CC)COC(=O)C1=C(C)NC(=O)NC1c1ccc([N+](=O)[O-])cc1` (configuration not stated) here?
**A.** Its activity change, negative = inhibition is -0.183% [at 1.91 µM].

**Q.** `Cc1cccc(NC(=O)NC(=S)NC(=O)c2ccccc2)c1` was tested. Which Potency did it give?
**A.** The Potency was 2.51 µM (active).

**Q.** For `O=C(COc1ccccc1)NCCc1nc2ccccc2[nH]1`, which “activity change, negative = inhibition” value is on record?
**A.** The value was 1.23%.

**Q.** `CC(=O)Nc1ccc(S(=O)(=O)N2CCC(C(=O)N[C@@H](Cc3ccccc3)C(=O)O)CC2)cc1` was tested. Which “activity change, negative = inhibition” value did it give?
**A.** The value was 5.02%.

**Q.** With `Cc1ccc(/C=C2/SC(=S)N(CCC(=O)NCCCN3CCOCC3)C2=O)cc1` as the compound, how does the “activity change, negative = inhibition” value read?
**A.** Its value is 28.6%.

**Q.** For `Clc1cccc(CN2COc3c(cc(Cl)c4cccnc34)C2)c1`, which Potency is on record?
**A.** Its Potency is 0.562 µM (active).

**Q.** With `O=C(N/N=C/c1ccc(OCc2ccccc2)cc1)c1ccc(O)cc1` as the compound, how does the Potency read?
**A.** The Potency was 8.91 µM (active).

**Q.** `CCCc1nnc(NC(=O)CCC(=O)N2CCN(S(=O)(=O)c3ccc(OC)cc3)CC2)s1` was tested. Which “activity change, negative = inhibition” value did it give?
**A.** The value was 12.7%.

**Q.** For `Cc1ccc2nc(-c3ccc(NC(=O)c4cccnc4)cc3)oc2c1`, which Potency is on record?
**A.** The Potency was 20 µM (active).

**Q.** With `CCOc1c(Cl)cc(/C=N/O)cc1OC` as the compound, how does the “activity change, negative = inhibition” value read?
**A.** The value was -16.7%.

**Q.** With `N#CC1=C(N)Oc2[nH]c(=S)[nH]c(=O)c2C12C(=O)Nc1ccccc12` (configuration not stated) as the compound, how does the “activity change, negative = inhibition” value read?
**A.** Its value is -0.0554%.

**Q.** Which “activity change, negative = inhibition” value does the source give for `CCCc1cc(=O)[nH]c(SCC(=O)OCc2ccccc2)n1` here?
**A.** Its value is -8.09%.

**Q.** How did the “activity change, negative = inhibition” value turn out when `O=C(NCc1nnc(SCC(=O)N2CCCCCC2)o1)c1ccc(F)cc1` was run?
**A.** The value was -17.1%.

**Q.** Which “activity change, negative = inhibition” value does the source give for `C[n+]1cc(-c2ccccc2)oc1-c1ccccc1` here?
**A.** Its value is 10.1%.

**Q.** With `CCOc1ccc(-n2c(SCC(=O)Nc3ccc(OC)cc3)nc3sc4c(c3c2=O)CCN(C)C4)cc1` as the compound, how does the “activity change, negative = inhibition” value read?
**A.** The value was 11.9%.

**Q.** With `CNC(=S)N/N=C/c1ccc(OCc2ccccc2)c(Br)c1` as the compound, how does the Potency read?
**A.** Its Potency is 1.26 µM (active).

**Q.** How did the “activity change, negative = inhibition” value turn out when `Cc1ccc(NC(=O)OCCNC(=O)c2ccncc2)cc1` was run?
**A.** Its value is 16.2%.

**Q.** For `CCCCCc1ccc(-c2cn(Cc3ccc4ccccc4c3)nn2)cc1`, which “activity change, negative = inhibition” value is on record?
**A.** Its value is -1.78%.

**Q.** With `COc1cccc(N2C(=O)CN(Cc3ccccc3)C2=S)c1` as the compound, how does the “activity change, negative = inhibition” value read?
**A.** The value was -4.86%.

**Q.** With `Cc1ccccc1NC(=O)Cn1cc(C(=O)C2CC2)c2ccccc21` as the compound, how does the “activity change, negative = inhibition” value read?
**A.** Its value is -6.18%.
